Source: ChEMBL document CHEMBL1961873, “Compounds: GSK PKIS; Assays: Nanosyn kinase panel” (2012)

Key:
[1] = target: Protein kinase C gamma type (Homo sapiens) (UniProt P05129); conditions: at 1 µM;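 further: each value is an averaged percent inhibition of the enzyme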
[2] = target: T1, Protein kinase C iota type (Homo sapiens) (UniProt P41743); conditions: at 0.1 µM
T1 sequence (whole entry): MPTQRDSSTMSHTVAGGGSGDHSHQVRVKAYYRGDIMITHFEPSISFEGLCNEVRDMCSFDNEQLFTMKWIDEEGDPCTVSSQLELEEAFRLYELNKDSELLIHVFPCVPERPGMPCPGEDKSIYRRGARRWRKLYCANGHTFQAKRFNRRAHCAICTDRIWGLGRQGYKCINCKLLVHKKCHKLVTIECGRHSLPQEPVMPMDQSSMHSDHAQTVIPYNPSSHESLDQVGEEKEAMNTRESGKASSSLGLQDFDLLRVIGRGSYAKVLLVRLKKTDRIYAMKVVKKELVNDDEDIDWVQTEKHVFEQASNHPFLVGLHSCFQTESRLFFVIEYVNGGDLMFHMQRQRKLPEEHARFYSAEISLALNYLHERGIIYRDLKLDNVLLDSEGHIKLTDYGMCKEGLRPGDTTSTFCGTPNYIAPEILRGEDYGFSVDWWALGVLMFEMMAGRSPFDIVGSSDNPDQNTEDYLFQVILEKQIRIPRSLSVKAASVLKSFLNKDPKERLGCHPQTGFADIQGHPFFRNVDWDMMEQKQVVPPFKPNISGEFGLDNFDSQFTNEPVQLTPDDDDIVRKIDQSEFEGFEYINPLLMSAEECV

[3] = target: T1, Protein kinase C iota type (Homo sapiens); conditions: at 1 µM
[4] = target: Protein kinase C theta type (Homo sapiens) (UniProt Q04759); conditions: at 0.1 µM
Chain of Protein kinase C theta type (Homo sapiens) (Q04759 whole entry, looked up): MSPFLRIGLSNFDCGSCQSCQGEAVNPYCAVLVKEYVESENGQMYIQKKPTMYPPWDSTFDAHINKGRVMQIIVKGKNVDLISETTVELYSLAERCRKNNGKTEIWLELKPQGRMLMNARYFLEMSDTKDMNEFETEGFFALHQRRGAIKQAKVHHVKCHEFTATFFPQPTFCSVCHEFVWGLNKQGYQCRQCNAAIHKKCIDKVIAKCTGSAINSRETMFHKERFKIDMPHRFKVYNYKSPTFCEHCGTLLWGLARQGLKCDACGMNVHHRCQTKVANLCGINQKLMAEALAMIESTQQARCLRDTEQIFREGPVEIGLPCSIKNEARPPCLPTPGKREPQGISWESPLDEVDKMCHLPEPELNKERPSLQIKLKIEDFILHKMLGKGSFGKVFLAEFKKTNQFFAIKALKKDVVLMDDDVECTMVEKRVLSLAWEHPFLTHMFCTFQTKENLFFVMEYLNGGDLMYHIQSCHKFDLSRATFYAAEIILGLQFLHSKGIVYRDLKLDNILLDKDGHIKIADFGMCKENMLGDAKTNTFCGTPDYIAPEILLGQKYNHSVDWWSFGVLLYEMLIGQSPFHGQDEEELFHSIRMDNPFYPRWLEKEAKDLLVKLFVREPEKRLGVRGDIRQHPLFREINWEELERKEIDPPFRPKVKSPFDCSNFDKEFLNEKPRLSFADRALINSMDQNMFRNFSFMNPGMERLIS

[5] = target: Protein kinase C theta type (Homo sapiens) (UniProt Q04759); conditions: at 1 µM
[6] = target: Protein kinase C beta type (Homo sapiens) (UniProt P05771); conditions: at 0.1 µM
Chain of Protein kinase C beta type (Homo sapiens) (P05771 2-671 limits assumed): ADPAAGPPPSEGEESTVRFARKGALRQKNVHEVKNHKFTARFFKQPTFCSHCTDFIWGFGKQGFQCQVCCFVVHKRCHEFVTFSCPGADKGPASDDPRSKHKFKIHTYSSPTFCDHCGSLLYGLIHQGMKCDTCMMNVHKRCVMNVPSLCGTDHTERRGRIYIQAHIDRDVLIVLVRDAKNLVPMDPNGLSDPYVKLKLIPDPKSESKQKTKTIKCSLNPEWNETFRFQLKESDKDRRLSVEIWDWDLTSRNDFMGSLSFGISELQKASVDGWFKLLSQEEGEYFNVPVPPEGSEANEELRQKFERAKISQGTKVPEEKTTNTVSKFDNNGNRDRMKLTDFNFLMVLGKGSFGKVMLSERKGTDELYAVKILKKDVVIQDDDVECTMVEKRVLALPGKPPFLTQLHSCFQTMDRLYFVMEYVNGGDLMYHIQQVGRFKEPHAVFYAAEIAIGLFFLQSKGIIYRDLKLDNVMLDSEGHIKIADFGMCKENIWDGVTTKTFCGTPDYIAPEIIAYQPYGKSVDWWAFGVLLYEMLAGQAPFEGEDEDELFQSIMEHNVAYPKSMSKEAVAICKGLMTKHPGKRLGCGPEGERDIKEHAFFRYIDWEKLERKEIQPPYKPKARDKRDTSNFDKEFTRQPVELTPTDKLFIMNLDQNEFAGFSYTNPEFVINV

[7] = target: Protein kinase C beta type (Homo sapiens) (UniProt P05771); conditions: at 1 µM
[8] = target: T2, Serine/threonine-protein kinase D1 (Homo sapiens) (UniProt Q15139); conditions: at 0.1 µM
T2 sequence (whole entry): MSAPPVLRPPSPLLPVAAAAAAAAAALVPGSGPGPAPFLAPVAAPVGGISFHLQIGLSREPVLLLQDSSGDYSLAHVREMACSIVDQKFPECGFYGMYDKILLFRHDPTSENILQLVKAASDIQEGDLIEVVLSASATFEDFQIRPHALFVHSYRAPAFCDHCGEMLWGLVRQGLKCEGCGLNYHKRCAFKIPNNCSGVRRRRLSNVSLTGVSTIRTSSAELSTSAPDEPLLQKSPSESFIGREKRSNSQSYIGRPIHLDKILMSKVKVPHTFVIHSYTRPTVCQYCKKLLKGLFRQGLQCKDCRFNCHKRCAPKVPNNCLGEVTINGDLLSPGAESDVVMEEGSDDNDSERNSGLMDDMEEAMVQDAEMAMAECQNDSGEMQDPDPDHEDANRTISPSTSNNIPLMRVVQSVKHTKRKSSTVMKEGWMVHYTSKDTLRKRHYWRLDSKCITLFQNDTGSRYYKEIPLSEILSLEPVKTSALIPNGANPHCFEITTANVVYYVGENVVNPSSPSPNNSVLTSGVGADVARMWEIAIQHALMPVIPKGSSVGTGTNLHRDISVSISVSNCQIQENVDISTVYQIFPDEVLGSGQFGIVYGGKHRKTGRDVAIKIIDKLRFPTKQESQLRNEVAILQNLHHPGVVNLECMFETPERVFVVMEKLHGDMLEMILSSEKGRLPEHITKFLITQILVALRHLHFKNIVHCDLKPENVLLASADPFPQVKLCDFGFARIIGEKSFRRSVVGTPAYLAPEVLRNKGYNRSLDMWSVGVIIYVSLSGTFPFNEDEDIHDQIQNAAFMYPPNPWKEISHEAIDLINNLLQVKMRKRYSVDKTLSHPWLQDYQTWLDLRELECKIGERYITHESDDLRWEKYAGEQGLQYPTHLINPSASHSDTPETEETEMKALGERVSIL

[9] = target: T2, Serine/threonine-protein kinase D1 (Homo sapiens); conditions: at 1 µM
[10] = target: T3, Serine/threonine-protein kinase D2 (Homo sapiens) (UniProt Q9BZL6); conditions: at 0.1 µM;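 further: reported percent inhibition values are means, part of the GSK PKIS kinase panel screen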
T3 sequence (whole entry): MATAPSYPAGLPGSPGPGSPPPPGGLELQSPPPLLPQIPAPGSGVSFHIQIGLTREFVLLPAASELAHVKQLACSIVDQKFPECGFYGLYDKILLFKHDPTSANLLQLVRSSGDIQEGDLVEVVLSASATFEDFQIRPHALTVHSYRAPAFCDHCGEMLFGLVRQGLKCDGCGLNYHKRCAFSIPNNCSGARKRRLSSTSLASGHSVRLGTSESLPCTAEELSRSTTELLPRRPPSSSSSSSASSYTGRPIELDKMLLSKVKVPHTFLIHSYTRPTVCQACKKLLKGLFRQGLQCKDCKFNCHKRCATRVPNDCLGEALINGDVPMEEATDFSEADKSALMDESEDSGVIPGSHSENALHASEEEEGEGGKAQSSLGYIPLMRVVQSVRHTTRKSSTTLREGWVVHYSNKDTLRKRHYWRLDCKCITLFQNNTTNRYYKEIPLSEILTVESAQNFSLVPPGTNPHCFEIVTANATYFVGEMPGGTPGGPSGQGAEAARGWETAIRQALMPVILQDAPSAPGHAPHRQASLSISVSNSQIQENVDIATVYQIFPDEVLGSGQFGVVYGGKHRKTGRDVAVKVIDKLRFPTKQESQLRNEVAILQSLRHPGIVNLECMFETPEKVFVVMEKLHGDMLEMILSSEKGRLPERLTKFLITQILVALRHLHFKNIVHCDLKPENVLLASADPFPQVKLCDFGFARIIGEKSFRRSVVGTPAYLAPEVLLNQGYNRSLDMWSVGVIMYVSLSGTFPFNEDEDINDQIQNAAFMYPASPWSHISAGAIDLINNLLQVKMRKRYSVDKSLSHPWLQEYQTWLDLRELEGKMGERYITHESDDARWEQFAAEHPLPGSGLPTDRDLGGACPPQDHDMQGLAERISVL

O=S(=O)(CCNCc1ccc(-c2ccc3ncnc(Nc4ccc(OCc5cccc(F)c5)c(Cl)c4)c3c2)o1)c1ccccc1
inhibition [1]: 6.38%
inhibition [2]: 4.15%
inhibition [3]: 4.31%
inhibition [4]: 2.33%
inhibition [5]: 2.85%
inhibition [6]: 2.03%
inhibition [7]: 2.6%
inhibition [8]: 5.17%
inhibition [9]: 7.32%
inhibition [10]: 5.52%

CNC(=O)c1cccc(C#Cc2cncnc2Nc2ccc(OCc3cccc(F)c3)c(Cl)c2)c1
inhibition [1]: -1.09%
inhibition [2]: 0.26%
inhibition [3]: -0.26%
inhibition [4]: 0.09%
inhibition [5]: 1.85%
inhibition [6]: -3.35%
inhibition [7]: -0.69%
inhibition [8]: 0.59%
inhibition [9]: -0.61%
inhibition [10]: -0.57%

CC1=C(C(=O)Nc2cc(Cl)c3[nH]ncc3c2)C(c2ccc(C(F)(F)F)cc2)CC(=O)N1 (stereo not given)
inhibition [1]: 3.46%
inhibition [2]: 1.43%
inhibition [3]: 1.11%
inhibition [4]: 5.67%
inhibition [5]: 28.3%
inhibition [6]: 1.98%
inhibition [7]: 2.19%
inhibition [8]: 2.79%
inhibition [9]: 6.51%
inhibition [10]: 3.43%

CCn1c(-c2nonc2N)nc2c(C#CC(C)(C)O)nc(OC[C@H](N)c3ccccc3)cc21
inhibition [1]: 45.5%
inhibition [2]: 0.16%
inhibition [3]: 3.1%
inhibition [4]: 55.1%
inhibition [5]: 82.7%
inhibition [6]: 16.3%
inhibition [7]: 59.4%
inhibition [8]: 5.85%
inhibition [9]: 29.9%
inhibition [10]: 5.65%

CCOc1ccc2c(-c3ccnc(Nc4cccc(C(F)(F)F)c4)n3)cnn2n1
inhibition [1]: 2.94%
inhibition [2]: 1.45%
inhibition [3]: 0.72%
inhibition [4]: 0.84%
inhibition [5]: 0.7%
inhibition [6]: 0.45%
inhibition [7]: 0.29%
inhibition [8]: 3.34%
inhibition [9]: 3.21%
inhibition [10]: 3.62%

COc1cccc(-n2ncc3c(N/N=C/c4ccc(F)cc4)ncnc32)c1
inhibition [1]: 2.6%
inhibition [2]: 1.87%
inhibition [3]: 1.45%
inhibition [4]: 2.53%
inhibition [5]: 4.19%
inhibition [6]: 2.56%
inhibition [7]: 0.22%
inhibition [8]: 3.64%
inhibition [9]: 4.89%
inhibition [10]: 3.35%

[O-][S+]1CCN(Cc2ccc(-c3ccc4ncnc(Nc5ccc(OCc6cccc(F)c6)c(Cl)c5)c4c3)o2)CC1
inhibition [1]: 1.04%
inhibition [2]: 3.42%
inhibition [3]: 2.26%
inhibition [4]: 2.17%
inhibition [5]: 2.74%
inhibition [6]: 2.05%
inhibition [7]: 2.51%
inhibition [8]: 5.58%
inhibition [9]: 10.6%
inhibition [10]: 4.6%

CN1CCC(n2cnc(-c3ccc(F)cc3)c2-c2ccnc(N)n2)CC1
inhibition [1]: 8.99%
inhibition [2]: 0.59%
inhibition [3]: 0.68%
inhibition [4]: 1.72%
inhibition [5]: 3.61%
inhibition [6]: 2.83%
inhibition [7]: 12.3%
inhibition [8]: 4.67%
inhibition [9]: 26.3%
inhibition [10]: 3.25%

NS(=O)(=O)c1ccc(Nc2ncc(-c3ccccc3)o2)cc1
inhibition [1]: 2.49%
inhibition [2]: 2.01%
inhibition [3]: 1.3%
inhibition [4]: 1.68%
inhibition [5]: 3.14%
inhibition [6]: 0.96%
inhibition [7]: 2.07%
inhibition [8]: 3.47%
inhibition [9]: 6.2%
inhibition [10]: 2.92%

CCNC(=O)O[C@H]1CN[C@H](C#Cc2cc3ncnc(Nc4ccc(OCc5cccc(F)c5)c(Cl)c4)c3s2)C1
inhibition [1]: 3.31%
inhibition [2]: 1.37%
inhibition [3]: 3.17%
inhibition [4]: 1.01%
inhibition [5]: 0.75%
inhibition [6]: -0.74%
inhibition [7]: 0.7%
inhibition [8]: 2.66%
inhibition [9]: 4.66%
inhibition [10]: 2.15%

Clc1ccc(-c2nn3ncccc3c2-c2ccnc(Nc3ccccc3)n2)cc1
inhibition [1]: -1.39%
inhibition [2]: 0.23%
inhibition [3]: 0.46%
inhibition [4]: 0.91%
inhibition [5]: -0.72%
inhibition [6]: -0.06%
inhibition [7]: 3.99%
inhibition [8]: 1.65%
inhibition [9]: 2.76%
inhibition [10]: 1.23%

COc1ccc(-c2cc3c(N)ncnc3o2)cc1
inhibition [1]: 8.58%
inhibition [2]: -0.83%
inhibition [3]: -1.03%
inhibition [4]: -1.21%
inhibition [5]: -1.64%
inhibition [6]: 0.45%
inhibition [7]: 1.65%
inhibition [8]: -1%
inhibition [9]: -1.28%
inhibition [10]: -0.34%

COC(=O)c1sc(-n2cnc3cc(OC)c(OC)cc32)cc1OCc1ccccc1C(F)(F)F
inhibition [1]: 2.66%
inhibition [2]: 0.97%
inhibition [3]: 2.66%
inhibition [4]: 1.11%
inhibition [5]: 0.41%
inhibition [6]: 0.96%
inhibition [7]: 1.08%
inhibition [8]: 3.64%
inhibition [9]: 5.12%
inhibition [10]: 4.89%

c1ccc(-c2nc3n(c2-c2ccc4c(c2)OCO4)CCC3)nc1
inhibition [1]: 2.8%
inhibition [2]: 2.19%
inhibition [3]: 3.9%
inhibition [4]: 1.78%
inhibition [5]: 3.83%
inhibition [6]: 1.96%
inhibition [7]: 4.57%
inhibition [8]: 1.92%
inhibition [9]: 5.43%
inhibition [10]: 1.94%

Cc1cccc(Nc2ncc(-c3ccccc3)o2)c1
inhibition [1]: 7.25%
inhibition [2]: 1.43%
inhibition [3]: 2.2%
inhibition [4]: 4.9%
inhibition [5]: 6.83%
inhibition [6]: 2.39%
inhibition [7]: 7.38%
inhibition [8]: 3.07%
inhibition [9]: 5.44%
inhibition [10]: 3.21%

CCn1c(-c2nonc2N)nc2cnc(Oc3cccc(NC(=O)c4ccc(N(C)C)cc4)c3)cc21
inhibition [1]: 28.3%
inhibition [2]: 6.04%
inhibition [3]: 45%
inhibition [4]: 5.55%
inhibition [5]: 32.3%
inhibition [6]: 4.27%
inhibition [7]: 21.8%
inhibition [8]: 1.61%
inhibition [9]: 4.29%
inhibition [10]: 1.81%
